Screening results as filed in PubChem.
The sample as a whole holds a higher share of hits than the screen did.
KDM5B inh: Primary screen for KDM5B Histone Demethylases FDH-coupled qHTS. KDM5B demethylase, FDH-coupled NADH fluorescence (FDH is formaldehyde dehydrogenase). Potency, µM (series often up to 57.7 µM), actives largely listed as inhibitors. hit rate 2.6% among 220,000. AID 1347165, 2019; active = well fitted inhibition curve with a large enough effect; note: 0% is about no effect; nearly all actives have a fitted effect of over 70% in size
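Inhibition is measured as reduced NADH fluorescence generation from FDH coupling to formaldehyde release. Truncated KDM5BΔAP at 200 nM final acts on H3K4me3 peptide (12.5 µM in substrate mix) in pH 7.5 HEPES buffer with Tween-20, 30 min, room temperature.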
An asterisk follows results filed as active; ! = not confirmed by another sample. Potency is the fitted concentration of half-maximal effect.

CC(C)CC(=O)NCC(=O)N1CCN(c2ccccn2)CC1 was read as KDM5B inh 25µM*.
O=C(c1nc(-c2ccc(F)cc2)c2ccccn12)N1CCN(c2ncccn2)CC1 was read as KDM5B inh 28µM*.
For CN1C(=O)C(NC(=O)C(=O)NCCc2c[nH]c3ccc(Cl)cc23)c2ccccc21 (centres undefined) the results were KDM5B inh inactive.
O=C(c1cc(-c2ccc(O)cc2)n[nH]1)N1CCCC(CCc2ccc(F)cc2)C1 (centres undefined) was read as KDM5B inh inactive.
Screening O=C(NCC1Cn2cccc2C(=O)N1Cc1ccccc1)Nc1ccccc1F (centres undefined) returned KDM5B inh inactive.
Screening Cc1ccc(C(=O)COC(=O)c2cccc(Oc3ccc(C#N)c(C#N)c3)c2)cc1 returned KDM5B inh inactive.
For Cc1ccc(-n2c(C3CCN(C(=O)c4nn(C)c5ccccc45)CC3)n[nH]c2=O)cc1 the results were KDM5B inh inactive.
Screening COc1ccc(-c2cnc3n[nH]c(-c4ccc(OC)c(F)c4)c3n2)cn1 returned KDM5B inh inactive.
COC(=O)c1ccc(NC(=O)NCc2cccn2Cc2ccc(F)cc2)cc1 was read as KDM5B inh inactive.
COc1ccc(F)c(-c2nc(Cn3cnc4ccccc43)c(C)o2)c1 was read as KDM5B inh inactive.
O=C(c1ccncc1)N1CC2CCC(C1)N2Cc1ccc(-c2ccccc2)cc1 was read as KDM5B inh inactive.
`COCC(=O)N1CCN2C(=O)c3cc(-c4cccc(C(F)(F)F)c4)ccc3NC(=O)[C@H]2C1` gave KDM5B inh 28µM*.
`Cn1cnc2c1c(=O)n(CCCN1CCC(C(N)=O)CC1)c(=O)n2C` gave KDM5B inh inactive.
Screening O=C1NCc2ccccc2CC12CCCN2Cc1ccc(O)cc1 (centres undefined) returned KDM5B inh inactive.
For O=C(C1CN(C(=O)c2ccc(Cl)c(Cl)c2)c2ccccc2O1)N1CCOCC1 (centres undefined) the results were KDM5B inh inactive.
CCCCNC(=O)Cc1c(C)[nH]c2ccc(CC)cc12 was read as KDM5B inh inactive.
O=C(c1cn(C2CCCCC2)nn1)N1CCCC(C(=O)N2CCOCC2)C1 (centres undefined) was read as KDM5B inh inactive.
`Cc1nn2c(c1-c1ccccc1C(N)=O)N(CCCc1ccccc1)CCC2` gave KDM5B inh 32µM*.
Screening COc1cccc(-c2cc(-c3c(C)noc3C)cc3c2C(=O)N(C)C3)c1OC returned KDM5B inh inactive.
COc1ccc(-c2cc(-c3nc(-c4ccccc4F)no3)[nH]n2)c(OC)c1 was read as KDM5B inh inactive.
Screening Cc1cc(NC2CCCCC2)c2ccccc2n1 returned KDM5B inh inactive.
`COc1cc(C)c(S(=O)(=O)Nc2ccc(Nc3cc(N4CCCC4)nc(C)n3)cc2)cc1C` gave KDM5B inh inactive.
`CCN(CC)S(=O)(=O)c1cc(C(=O)OCc2csc(-c3ccccc3)n2)ccc1Cl` gave KDM5B inh inactive.
CCCc1nc(SC)ncc1C(=O)Nc1ccc(C)cc1Cl was read as KDM5B inh inactive.
Cc1cn2nc(C(=O)Nc3ccc(F)c(C)c3)cc2c(N2CCSCC2)n1 was read as KDM5B inh 32µM*.
Screening Cc1ccc(-c2nc(Cn3cnc4sccc4c3=O)co2)c(C)c1 returned KDM5B inh inactive.
Screening FC(F)(F)C(Oc1nc(N2CCOCC2)nc(N2CCOCC2)n1)C(F)(F)F returned KDM5B inh inactive.
For O=C(NCC1Cn2cccc2CN1Cc1ccccc1)c1ccc2cc[nH]c2c1 (centres undefined) the results were KDM5B inh 25µM*.
For c1ccc(CCN2CCC(NC3CCCC3)CC2)cc1 the results were KDM5B inh inactive.
`CCCCCn1nc(C(=O)Nc2ccccc2F)c2ccccc2c1=O` gave KDM5B inh inactive.
Screening CCc1nnsc1C(=O)N(C)Cc1ccc(Cl)c(Cl)c1 returned KDM5B inh inactive.
Screening CC(=O)c1ccc(C(=O)N(Cc2cccs2)Cc2cccs2)s1 returned KDM5B inh inactive.
Cc1ccc(C(=O)c2c(C)c(CCC#N)n3ccccc23)cc1 was read as KDM5B inh inactive.
Screening CCc1nnc(NC(=O)Cc2coc3cc4c(cc23)CCC4)s1 returned KDM5B inh inactive.
For O=C(C1CCCC1)N1CC2(CCCN(Cc3ccc(Cl)cc3)C2)Cc2ccccc21 (centres undefined) the results were KDM5B inh inactive.
For CCCn1c(N)c(-c2csc(NC)n2)c(=O)n(C)c1=O the results were KDM5B inh inactive.
For Cc1oc(-c2ccccc2)nc1C(=O)NCc1ccccc1 the results were KDM5B inh inactive.
Screening COc1ccc(CCNC(=O)Cc2c(C)c3ccc(OC(C)=O)c(OC(C)=O)c3oc2=O)cc1 returned KDM5B inh inactive.
For CC(C)[n+]1c(NCc2cc(Br)cc(Br)c2[O-])[nH]c2ccccc21 the results were KDM5B inh inactive.
Screening COC(=O)CNC(=O)Cn1ccc2c(Cl)cccc21 returned KDM5B inh inactive.
For CCC(C)Nc1nc(-c2ccccn2)nc2ccccc12 (centres undefined) the results were KDM5B inh inactive.
Screening Fc1ccc(-c2nnc3ccc(NCCc4ccccn4)nn23)nc1 returned KDM5B inh 40µM*.
`CN(C)CCNC(=O)c1nc2nc(-c3ccccc3)c(-c3cccc(CO)c3)cc2n1C` gave KDM5B inh 10µM*.
`Cc1c(CC(=O)NCc2cccnc2)c2c(n1CC(C)C)CC(C)(C)CC2=O` gave KDM5B inh inactive.
For CCC(C(=O)Nc1cccc(C(C)=O)c1)n1c(=O)c(-c2ccccc2NC(C)=O)nc2ccccc21 (centres undefined) the results were KDM5B inh inactive.
CCCn1c2ccc(F)cc2c2n[nH]c(=S)nc21 was read as KDM5B inh inactive.
`Cc1ccc(C2CCCN2Cc2nc(-c3ccco3)no2)cc1` (centres undefined) gave KDM5B inh inactive.
For Cc1cc(C)cc(NC(=O)CC(=O)N2CCN(C)C3(CCN(C)CC3)C2)c1 the results were KDM5B inh inactive.
`O=C(NCc1ccc(Cl)cc1)c1cnn2ncccc12` gave KDM5B inh 35µM*.
For CC(NC(=O)C1CCCc2ccccc21)c1ccc(Cl)cc1 (centres undefined) the results were KDM5B inh inactive.
`CNC(=O)c1cc(-c2ccc(Cl)cc2)n(-c2ccccc2)n1` gave KDM5B inh inactive.
C=C(C)COc1ccccc1N was read as KDM5B inh inactive.
For CC1CCC(NC(=O)c2cc(-c3ccccc3)nc3ccccc23)CC1 (centres undefined) the results were KDM5B inh inactive.
CC(=O)c1c(C)[nH]c(C(=O)OC(C)c2nc(-c3ccccc3)no2)c1C (centres undefined) was read as KDM5B inh inactive.
For O=[N+]([O-])c1cc(S(=O)(=O)Nc2cccc(Cl)c2)ccc1N/N=C/c1ccccc1C(F)(F)F the results were KDM5B inh inactive.
CC1(C(=O)NCc2cccnc2)CN(Cc2ccccc2)Cc2ccc(N3CCOCC3)nc21 (centres undefined) was read as KDM5B inh 25µM*.
`COc1ccccc1CC(=O)N1CCCc2ncc(C(=O)NCCC(C)C)cc21` gave KDM5B inh inactive.
`O=C(CNC(=O)c1ccc2c(c1)OCO2)Nc1ccc2c(c1)-c1ccccc1C2` gave KDM5B inh inactive.
Screening COc1ccc(C(=O)NCCn2ccn3nc(-c4ccc(F)cc4)cc3c2=O)cc1OC returned KDM5B inh inactive.
`O=C(O)CC(C(=O)O)c1ccccc1` (centres undefined) gave KDM5B inh inactive.
